Data from PubChem BioAssay AID485364 (National Center for Advancing Translational Sciences (NCATS), 2010).
Hit rate of the full screen: of about 360,000 compounds, about 11,000 (3.1%) were called active. Inconclusive results (about 4%) are left out. The call rests on the fitted dose curve; in most records, active means well fitted inhibition curve with a large enough effect; inconclusive means small, poorly fitted or top-dose-only effect; inactive means no such curve, though single readings can be large or run the other way. Shown is part of a subset that was picked to be rich in actives. Where a call stands in place of a potency, no number is given.

Each compound was assayed against Schistosoma mansoni thioredoxin glutathione reductase (TGR) (UniProt Q962Y6) (assay: qHTS Assay for the Inhibitors of Schistosoma Mansoni Peroxiredoxins). Conditions: purified TGR, DTNB reduction, TNB absorbance 405 nm; series mostly up to 114 µM.
Outline: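 First, TGR (20 nM dispensed) and NADPH were mixed with compound. Second, a 15 min room-temperature incubation followed. Third, further NADPH and then DTNB were added to start the reaction. Finally, TNB absorbance was monitored kinetically.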
Further: nearly all actives have a fitted effect of over 60% in size.
Potency means the concentration at half of the fitted maximal effect.

Structure (SMILES) | Potency
CN1CCN(C(=O)C2=C[C@H](c3ccc4c(c3)OCO4)C[C@H](OCc3ccc(CO)cc3)O2)CC1 | inactive
CCOc1ccc(OCC)c(Nc2nc3ccccc3n3nnnc23)c1 | inactive
COc1ccc(CC(=O)N2CC(=O)Nc3ccc(Br)cc3C2c2ccc(F)cc2)cc1OC (stereo not given) | inactive
CCN(Cc1ccccc1)C(=O)c1cn(-c2cccc(OC)c2)c(=O)c2ccccc12 | inactive
O=C(OCN1C(=O)c2ccccc2C1=O)/C(=C\c1ccco1)NC(=O)c1ccccc1 | inactive
COc1ccc(N/C=C(\C2OC(=O)c3ccccc32)[N+](=O)[O-])cc1 (stereo not given) | inactive
COc1cccc(CNC(=O)C2CCN(S(=O)(=O)c3ccc4c(ccn4C)c3)CC2)c1 | inactive
O=C(CCCC(=O)N1CCN(c2cccc(Cl)c2)CC1)c1ccccc1 | inactive
Cc1ccc(S(=O)(=O)c2nc(-c3ccco3)oc2SCC(=O)Nc2ccc(F)cc2)cc1 | inactive
COc1cc(C)cc(CN2CCC(Cc3ccccc3)CC2)c1O | inactive
Cc1ccc(C)c(NC(=O)Cn2ccn(-c3ccc(F)cc3)c(=O)c2=O)c1 | inactive
COC(=O)c1ccc(NC(=O)CSc2n[nH]c(-c3ccccc3)n2)cc1 | inactive
COC(=O)/C=C\C(=O)Nc1cccc([N+](=O)[O-])c1 | 0.794 µM (active)
COc1ccc(CCNC(=O)c2nn(C)c3c2CSc2ccccc2-3)cc1OC | inactive
O=C(COc1ccc(Cl)cc1)Nc1ccc(-c2nc3cc(Cl)ccc3o2)c(O)c1 | inactive
CCOC(=O)C1CCN(c2csc3ccc(C)cc3c2=O)CC1 | inactive
CC(C)OC(=O)CN1CCN(c2ccc(Cl)cc2)CC1 | inactive
CCOC(=O)C1CCN(c2ncnc3c2c(-c2ccccc2)cn3-c2cccc(C)c2)CC1 | inactive
CCSc1nc(O)c(C(c2cccc(OC)c2)c2c(O)nc(SCC)[nH]c2=O)c(=O)[nH]1 | 5.01 µM (active)
O=C(NC1CC(=O)N(c2ccc(Cl)cc2)C1)C1CCCC1 (stereo not given) | inactive

Structure (SMILES) | Potency
COc1cc(/C=N/O)cc(Br)c1OS(=O)(=O)c1ccc(C)cc1 | inactive
N#CC1=C(N)Oc2c(c(=O)oc3ccccc23)C1c1ccccc1OC(=O)c1cccs1 (stereo not given) | inactive
COc1ccc(/C=C/c2noc(-c3ccccc3O)n2)cc1OC | inactive
CC1CCCN(Cc2nc3c(c(=O)n(C)c(=O)n3C)n2CC(=O)c2ccccc2)C1 (stereo not given) | inactive
COc1ccc(CNC(=O)c2cc3c(s2)-c2ccccc2OC3)cc1 | inactive
Cc1onc(NC(=O)c2ccc([N+](=O)[O-])o2)c1Br | 28.2 µM (active)
CSc1nc2ccc(C)cc2c(=O)n1-c1cccnc1 | inactive
CCC(=O)N1CCc2cc(Br)cc(S(=O)(=O)CCC(=O)NCCc3ccc(OC)c(OC)c3)c21 | inactive
CCc1ccccc1NC(=O)CSc1nnc([C@@H](NC(=O)OC(C)(C)C)C(C)CC)o1 (stereo not given in full) | inactive
Cc1ccc(-c2nnc(SCc3ccccc3C)o2)cc1 | inactive
CCN1C(=O)[C@@H]2[C@@H](c3ccc(-c4cccc(Cl)c4)cc3)N3CCC[C@@]3(C(=O)OC)[C@@H]2C1=O | 22.4 µM (active)
Oc1c(C(c2ccccc2Cl)N2CCOCC2)sc2nc(-c3ccco3)nn12 (stereo not given) | inactive
Cc1ccc(/C=C(\C#N)C(=O)Nc2cccc3ncccc23)o1 | 20 µM (active)
CCOc1cc(C2C(C(=O)OC)=CN(C3CCCC3)C=C2C(=O)OC)cc(Br)c1O | 56.2 µM (active)
CCCn1nc(C(=O)N2CCCc3ccccc32)c2ccccc2c1=O | inactive
Cc1ccc(-c2c3c(=O)n(C)c(=O)n(C)c3cn2-n2cnnc2)cc1 | 39.8 µM (active)
Cc1ccc(NC(=O)O/N=C/c2cccc([N+](=O)[O-])c2)cc1 | inactive
Cn1c(COc2ccccc2C(C)(C)C)nc2ccccc21 | inactive
C/C(=N\NC(=O)c1ccc2ccccc2c1)c1cccnc1 | inactive
Cc1ccc(-c2nn3c(=O)cc(CN4CCN(C(=O)Nc5cccc(C(F)(F)F)c5)CC4)nc3s2)cc1 | inactive

Structure (SMILES) | Potency
CCOC(=O)CN(C)Cc1c[nH]c2ccccc12 | 35.5 µM (active)
COc1ccccc1NC(=O)c1cc(S(=O)(=O)NCCc2ccccc2)ccc1F | inactive
O=C(COc1ccccc1F)OCc1cc(=O)n2nc(C3CCCCC3)sc2n1 | inactive
CCC(=O)N1CCc2cc(S(=O)(=O)NC(Cc3ccccc3)C(=O)NCc3ccc(C)cc3)ccc21 (stereo not given) | inactive
O=C(Nc1ccccc1N1CCOCC1)c1csc2c1CCCC2 | inactive
O=C(O)CC1=C(Nc2ccccc2)C(=O)N(c2ccccc2)C1c1ccc(Cl)cc1 (stereo not given) | 39.8 µM (active)
COc1ccc(-n2c(SC)nc3sc4c(c3c2=O)CCN(C(C)=O)C4)cc1 | inactive
Cc1cccn2c(=O)c(C=O)c(Nc3ccc(S(N)(=O)=O)cc3)nc12 | inactive
CCOc1ccc(-n2c(SCC(=O)NCc3ccccc3)nc3n[nH]c(C)c3c2=N)cc1 | inactive
CC(C)N(C)C(=O)CCc1nnc(CCc2c[nH]c3ccccc23)o1 | inactive
O=C(Nc1nc2ccc(F)cc2s1)c1nc(SCc2ccccc2F)ncc1Cl | inactive
Cc1cccc(OP(=O)(Nc2c(C)n(C)n(-c3ccccc3)c2=O)Oc2cccc(C)c2)c1 | inactive
CCc1ccccc1NC(=O)[C@@H]1CCC(=O)N1C1OC(=O)c2c1ccc(OC)c2OC (stereo not given in full) | inactive
CCOc1ccc(NC(=O)CC2C(=O)N(c3cccc(OC)c3)C(=O)N2C2CCCCC2)cc1 (stereo not given) | inactive
COc1ccc(NC(=O)C2CCCN(S(=O)(=O)c3c(C)[nH]c(=O)[nH]c3=O)C2)c(OC)c1 (stereo not given) | inactive
O=C(CSc1oc(-c2ccco2)nc1S(=O)(=O)c1ccccc1)c1ccc(Cl)cc1 | inactive
Cc1cc([N+](=O)[O-])c(-c2ccc(/C=N/n3cnnc3)o2)cc1Cl | 50.1 µM (active)
O=[N+]([O-])c1cccc(S(=O)(=O)NCc2ccccn2)c1 | inactive
CS(=O)(=O)c1ccc2c(c1)SC1=NC(=O)/C(=C/c3ccco3)C(=N)N12 | 20 µM (active)
CCOC(=O)c1ccc(CSc2nnc3cc(C)c4ccccc4n23)cc1 | inactive
